Measured values: PubChem BioAssay (NCI)
About 83,000 compounds went through this panel and 20% of them were active in at least one assay; those are over-represented in the sample as a whole.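 Plates (96-well) were seeded with cells, treated with compound at one concentration, and incubated for 48 hours before percent growth was determined.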 Activity calls are given as the source filed them. The calls were made as follows: active = growth percent below 10; inactive = the rest.

The compounds below were run on EKVX NSCLC (assay: NCI-60 one-dose screen, 48 h (100 = growth as untreated, 0 = no growth, -100 = all killed)). Settings: 10 µM unless noted.

Row | SMILES | growth
1 | CCCCCCCCN(CCCCCCCC)C(=O)CCl | 108% (inactive)
2 | O=C(Nc1ccc(-n2ccc3c(NC(=O)c4ccccc4)nccc32)cc1)c1ccc(N2CCOCC2)c(C(F)(F)F)c1 | 65.6% (inactive)
3 | O=C1/C(=C/c2ccccc2)SC(=Nc2ccccc2)N1Nc1ccccc1 | 18.9% (inactive)
4 | C[N+](C)(C)CC(=O)N/N=C\c1ccco1 | 103% (inactive)
5 | CC(C)CCSc1nc(-c2ccc(F)cc2)c(C#N)c(N2CCN(C)CC2)n1 | 87.8% (inactive)
6 | CC(=O)Oc1c(Cl)c(Cl)c(Cl)c(Cl)c1Cl | 87.6% (inactive)
7 | CN(C)c1nc(-c2cccs2)n2nc(-c3ccc(Cl)cc3)cc2n1 | 49.6% (inactive)
8 | COc1nccc2c(Sc3ccccc3)nc(N)nc12 | 117% (inactive)
9 | c1cn2cc(-c3ccc4ncn(C5CCCCC5)c4c3)nc(-c3ccc4c(c3)ncn4C3CCCCC3)c2n1 | -13.1% (active)
10 | CCc1onc(-c2ccc(OC)cc2)c1-c1ccccc1OCCN(CC)CC | 85.2% (inactive)
11 | CCN(CCC#N)c1ccccc1 | 101% (inactive)
12 | S=C(S)Oc1cccc2cccnc12 | 115% (inactive)
13 | COc1ccccc1CNCCCN1C(=O)c2ccc3c4c(ccc(c24)C1=O)C(=O)N(CCCNCCCN)C3=O | 34.7% (inactive)
14 | CC(C)c1ccc(-c2cnc3nonc3n2)cc1 | 71.9% (inactive)
15 | CN1CCCN(CCNc2nccc(-c3c(-c4cccc(O)c4)nc4sccn34)n2)S1(=O)=O | 84.9% (inactive)
16 | COc1ccccc1CNCCCN1C(=O)c2ccc3c4c(ccc(c24)C1=O)C(=O)N(CCCCNCCCN)C3=O | 48.1% (inactive)
17 | CCC(=O)OCc1ccc(OC)cc1 | 107% (inactive)
18 | COc1ccc2[nH]cc(C3(c4c[nH]c5ccc(OC)cc45)C(=O)Nc4ccc(F)cc43)c2c1 | 37% (inactive)
19 | CN1C(=O)NC(Cc2c[nH]c3c(Cl)cccc23)C1=O (stereo unspecified) | 118% (inactive)

Row | SMILES | growth
20 | NC(N)=N/N=C/c1ccc(Cl)cc1 | 64.2% (inactive)
21 | CC(C)(c1ccccc1)c1cc(O)c(C(C)(C)c2ccccc2)cc1O | 33% (inactive)
22 | COc1cc(-c2nn(C(=O)NCCN3CCN(C)CC3)cc2-c2ccncc2)ccc1Cl | 46.9% (inactive)
23 | CCCCCCCCCCCCCCCCCC(=O)[O][Sn]([CH2]CCC)([CH2]CCC)[CH2]CCC | -40.1% (active)
24 | CC(C)c1nc2ccccc2n1CC(=O)N/N=C/c1cccc(O)c1 | 105% (inactive)
25 | O=C(Nc1ccc(Cl)cc1)c1cc(-c2ccc(Cl)cc2)c2sc(=O)[nH]c2n1 | 9.13% (active)
26 | Oc1ccc(-c2nnc3c4[nH]ccc4ncn23)cc1 | 93.6% (inactive)
27 | Cc1nc(N)nc2c1CCC(Nc1ccccc1)S2 (stereo unspecified) | 103% (inactive)
28 | NNC(=O)CSc1nc2scc(-c3ccccc3)c2c(=O)n1-c1ccccc1 | 103% (inactive)
29 | COC(=O)C(Br)(C(=O)OC)C(Br)C(Br)C(Br)c1ccccc1 (stereo unspecified) | 105% (inactive)
30 | COc1cnc2c(c1)C(=O)c1c-2n(CCCN2CCN(C)CC2)c(=O)c2cc(Cl)ccc12 | 51.5% (inactive)
31 | COc1cc([N+](=O)[O-])cc(OC)c1OC | 104% (inactive)
32 | O=c1oc2ccccc2cc1-c1cc(-c2ccc(-c3cc(-c4cc5ccccc5oc4=O)nc(-c4cc5ccccc5oc4=O)c3)cc2)cc(-c2cc3ccccc3oc2=O)n1 | 96% (inactive)
33 | CCCCCCCOc1cccc(/C=C2\N=C3SCCCN3C2=O)c1 | 92.7% (inactive)
34 | CN(C)c1ccc(C2(Cl)c3ccccc3N(C)c3ccccc32)cc1 | 47.8% (inactive)
35 | O=C(Nc1cccc(-n2ccc3c(NC(=O)c4ccccc4)nccc32)c1)c1ccc(N2CCOCC2)c(C(F)(F)F)c1 | 45.5% (inactive)
36 | Fc1ccc(-c2nc(-c3ccc(-c4nc5ccc(F)cc5[nH]4)cc3)no2)cc1 | 85.1% (inactive)
37 | Clc1ccc(C2=NN[C@H](c3cn(-c4ccccc4)nc3-c3ccccc3)C2)cc1 | 35.3% (inactive)
38 | CNC1=C([N+](=O)[O-])C(c2ccccc2O)C(C#N)=C(c2cccs2)O1 (stereo unspecified) | 97.2% (inactive)

Each compound was assayed on SN12C renal in the same assay as above. Settings: 10 µM unless noted.

Row | SMILES | growth
39 | CCCCCCCCN(CCCCCCCC)C(=O)CCl | 93.8% (inactive)
40 | O=C(Nc1ccc(-n2ccc3c(NC(=O)c4ccccc4)nccc32)cc1)c1ccc(N2CCOCC2)c(C(F)(F)F)c1 | 41.8% (inactive)
41 | O=C1/C(=C/c2ccccc2)SC(=Nc2ccccc2)N1Nc1ccccc1 | -58.3% (active)
42 | C[N+](C)(C)CC(=O)N/N=C\c1ccco1 | 106% (inactive)
43 | CC(C)CCSc1nc(-c2ccc(F)cc2)c(C#N)c(N2CCN(C)CC2)n1 | 88.8% (inactive)
44 | CC(=O)Oc1c(Cl)c(Cl)c(Cl)c(Cl)c1Cl | 94.1% (inactive)
45 | CN(C)c1nc(-c2cccs2)n2nc(-c3ccc(Cl)cc3)cc2n1 | 44.9% (inactive)
46 | COc1nccc2c(Sc3ccccc3)nc(N)nc12 | 105% (inactive)
47 | c1cn2cc(-c3ccc4ncn(C5CCCCC5)c4c3)nc(-c3ccc4c(c3)ncn4C3CCCCC3)c2n1 | -54.6% (active)
48 | CCc1onc(-c2ccc(OC)cc2)c1-c1ccccc1OCCN(CC)CC | 91.4% (inactive)
49 | CCN(CCC#N)c1ccccc1 | 90.8% (inactive)
50 | S=C(S)Oc1cccc2cccnc12 | 89.8% (inactive)
51 | COc1ccccc1CNCCCN1C(=O)c2ccc3c4c(ccc(c24)C1=O)C(=O)N(CCCNCCCN)C3=O | -56.8% (active)
52 | CC(C)c1ccc(-c2cnc3nonc3n2)cc1 | 26.2% (inactive)
53 | CN1CCCN(CCNc2nccc(-c3c(-c4cccc(O)c4)nc4sccn34)n2)S1(=O)=O | 38.1% (inactive)
54 | COc1ccccc1CNCCCN1C(=O)c2ccc3c4c(ccc(c24)C1=O)C(=O)N(CCCCNCCCN)C3=O | -80.2% (active)
55 | CCC(=O)OCc1ccc(OC)cc1 | 91% (inactive)
56 | COc1ccc2[nH]cc(C3(c4c[nH]c5ccc(OC)cc45)C(=O)Nc4ccc(F)cc43)c2c1 | 106% (inactive)
57 | CN1C(=O)NC(Cc2c[nH]c3c(Cl)cccc23)C1=O (stereo unspecified) | 101% (inactive)

Row | SMILES | growth
58 | NC(N)=N/N=C/c1ccc(Cl)cc1 | 94.9% (inactive)
59 | CC(C)(c1ccccc1)c1cc(O)c(C(C)(C)c2ccccc2)cc1O | 22.4% (inactive)
60 | COc1cc(-c2nn(C(=O)NCCN3CCN(C)CC3)cc2-c2ccncc2)ccc1Cl | 82.4% (inactive)
61 | CCCCCCCCCCCCCCCCCC(=O)[O][Sn]([CH2]CCC)([CH2]CCC)[CH2]CCC | -47.2% (active)
62 | CC(C)c1nc2ccccc2n1CC(=O)N/N=C/c1cccc(O)c1 | 94.1% (inactive)
63 | O=C(Nc1ccc(Cl)cc1)c1cc(-c2ccc(Cl)cc2)c2sc(=O)[nH]c2n1 | -9.7% (active)
64 | Oc1ccc(-c2nnc3c4[nH]ccc4ncn23)cc1 | 95.2% (inactive)
65 | Cc1nc(N)nc2c1CCC(Nc1ccccc1)S2 (stereo unspecified) | 101% (inactive)
66 | NNC(=O)CSc1nc2scc(-c3ccccc3)c2c(=O)n1-c1ccccc1 | 101% (inactive)
67 | COC(=O)C(Br)(C(=O)OC)C(Br)C(Br)C(Br)c1ccccc1 (stereo unspecified) | 96.7% (inactive)
68 | COc1cnc2c(c1)C(=O)c1c-2n(CCCN2CCN(C)CC2)c(=O)c2cc(Cl)ccc12 | 43% (inactive)
69 | COc1cc([N+](=O)[O-])cc(OC)c1OC | 101% (inactive)
70 | O=c1oc2ccccc2cc1-c1cc(-c2ccc(-c3cc(-c4cc5ccccc5oc4=O)nc(-c4cc5ccccc5oc4=O)c3)cc2)cc(-c2cc3ccccc3oc2=O)n1 | 102% (inactive)
71 | CCCCCCCOc1cccc(/C=C2\N=C3SCCCN3C2=O)c1 | 94.1% (inactive)
72 | CN(C)c1ccc(C2(Cl)c3ccccc3N(C)c3ccccc32)cc1 | 19.1% (inactive)
73 | O=C(Nc1cccc(-n2ccc3c(NC(=O)c4ccccc4)nccc32)c1)c1ccc(N2CCOCC2)c(C(F)(F)F)c1 | 34% (inactive)
74 | Fc1ccc(-c2nc(-c3ccc(-c4nc5ccc(F)cc5[nH]4)cc3)no2)cc1 | 84.3% (inactive)
75 | Clc1ccc(C2=NN[C@H](c3cn(-c4ccccc4)nc3-c3ccccc3)C2)cc1 | 51.2% (inactive)
76 | CNC1=C([N+](=O)[O-])C(c2ccccc2O)C(C#N)=C(c2cccs2)O1 (stereo unspecified) | 98.2% (inactive)
